Screens (PubChem)
TTR transcr act – TTR transcription activators in neuroblastoma reporter cells, primary screen, cell-based, luminescence, SH-SY5Y, TTR promoter Gaussia luciferase | AID 1117267, 2014 | 92,000 tested, 1.3% active | 100% = recombinant luciferase protein wells | activation, % at 16.7 µM;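 active = activation above the mean of all tested compounds plus 3 SD, cut at about 9.5% in these data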;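 also: cells exposed to compounds for one day before reading; 0% = median of all test compound wells on the plate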
* marks the source's active call; other numbers are inactive results. Only a selection was taken, and hits are over-represented in it overall.

SMILES	TTR transcr act
Cc1cc(C)cc(N2C(=O)C3CCCN3C2=S)c1 (configuration not stated)	0
Cc1nn(-c2ccccc2)c(Cl)c1C(=O)NCC(C)C	8
CCCCCCCOC(=O)C1=C(C)Nc2ncnn2C1c1cccs1 (configuration not stated)	-2
CCc1nnc(NC(=O)c2c(C)nn(-c3ccccc3)c2Cl)s1	22*
COC(=O)C(CN)CN1C(=O)c2ccccc2C1=O (configuration not stated)	0
COc1ccc(C(C)(NC(C)=O)c2nc(-c3cc(F)cc(F)c3)cs2)cc1 (configuration not stated)	-2
COc1ccc(N(CC(=O)N/N=C/c2ccc(OC3CSC3)cc2)S(=O)(=O)c2ccccc2)cc1	0
C[C@]12C(=O)N(c3ccccc3)C(=O)N1[C@H]1c3ccccc3OC[C@@H]1[C@H]2c1ccccc1	10.7*
C=CCN1[C@@H](C)[C@H](c2ccccc2)Oc2cccc(N3CCCC(C)C3)c2S1(=O)=O (some centres not stated)	1
CCc1ccc(Cn2c(=O)n(Cc3ccc(C(=O)NCCCOC)cc3)c(=O)c3ccccc32)cc1	0
O=C(CSc1nnc(Cc2ccccc2)n1-c1cccc(Cl)c1)N1CCOCC1	22*
COc1cc2cc(CN(CCc3cccc(C)c3)C(=S)NCCCN(C)C)c(=O)[nH]c2cc1OC	-1
C[C@H]1COc2cc(Br)ccc2S(=O)(=O)N1Cc1cn(CC2CCCCC2)nn1	0
CCOC(=O)c1cc(-c2ccccc2)n(CC(=O)NC(C)(C)C)c1C	1
Cc1ccc(C)c(NC(=O)CN(C)C(=O)C2COc3ccccc3O2)c1 (configuration not stated)	1
Cc1noc(C)c1NC(=O)Nc1ccc2c(c1)C(=O)N([C@H](C)CO)C[C@H](C)[C@@H](CN(C)S(=O)(=O)c1ccc(F)cc1)O2	7
Cc1cc(C)c(NC(=O)COC(=O)C23CC4CC(CC(O)(C4)C2)C3)c(Cl)c1	2
CC(C)N(CC#CCC(O)(c1ccccc1)c1ccccc1)C(C)C	1
CCOP(=O)(OCC)c1ccc2c(c1)C(=O)c1ccccc1-2	-1
CCOC(=O)C(C)NC(=O)C(NC(=O)C1CCC(CC)CC1)C(C)C (configuration not stated)	10.5*
Cc1cccc(NC(=O)NC(C)C(c2ccccc2)N2CCN(C)CC2)c1 (configuration not stated)	1
CCCOc1ccc(F)cc1-c1cc(C(=O)NCc2cccc(C(F)(F)F)c2)[nH]n1	2
NC(=NC(=O)/C=C/c1ccccc1Br)N(CC#Cc1ccccc1)CC#Cc1ccccc1	-1
O=C(O)C1(C(=O)O)CCCC1	2
N#Cc1ccc(C(=O)OCC(=O)Nc2ccc(N3CCOCC3)cc2)cc1	7
SMILES	TTR transcr act
Cc1cccc(C(=O)N(Cc2nc3ccccc3c(=O)[nH]2)C2CCCC2)c1	-3
Cc1c(N(C)C(=O)C23CC4CC(CC(C4)C2)C3)c(=O)n(-c2ccccc2)n1C	-1
COc1cccc(-c2cc(CNC(=O)[C@H]3O[C@@H](n4cnc5c(N)ncnc54)[C@H](O)[C@@H]3O)no2)c1	-2
O=c1[nH]c2ccccc2nc1N1CCOCC1	0
COc1ccc(OC)c(NC(=O)CSCC(=O)O)c1	23.4*
NC(=O)C(NC(=O)OCc1ccccc1)c1ccccc1 (configuration not stated)	-2
Cc1cc(C)c(CN2CCN(C(=O)Cn3cc(C)c(=O)[nH]c3=O)CC2)c(C)c1	-1
CC(C)C(=O)NC(=S)Nc1ccccc1C(=O)NC1CCCCC1	3
Cc1ccc(NC(=O)C2CCCCC2C(=O)O)cc1C (configuration not stated)	1
Cc1ccc(S(=O)(=O)NCC2Cc3ccccc3N2S(=O)(=O)c2ccc(C)cc2)cc1 (configuration not stated)	0
CCCCC(=O)N[C@H]1CC[C@@]23CCCN2C(=O)CCC[C@H]3[C@H]1CCC	1
O=C(Cc1cccs1)N[C@@H]1c2ccccc2CC[C@@H]1OCc1ccccc1	1
CC1(c2nnnn2Cc2ccccc2)CCSCC(=O)N1Cc1cccs1 (configuration not stated)	0
O=C(C(c1ccccc1)c1ccccc1)N1CCN(CCN2C(=O)c3cccc4cccc(c34)C2=O)CC1	0
COC(=O)c1cccc(NC(=S)Nc2cccc(Cl)c2Cl)c1	1
Cc1ccc(CC(=O)NC(C)CCc2ccccc2)cc1 (configuration not stated)	4
O=C(OCCNC(=O)c1cc2ccccc2oc1=O)c1cccnc1	12*
Cc1ccccc1CN[C@@H]1CC[C@@]23CCCN2C(=O)CCC[C@H]3C1	0
Fc1ccc(Nc2nc(N3CCOCC3)nc(N3CCOCC3)n2)cc1	1
COC(=O)c1ccc2nc(-c3ccc(OC)c(OC)c3)c(Cc3ccc(OC)cc3C)n2c1	2
CCOP(=O)(OCC)c1ccc2ccc3ccccc3c(=O)c2c1	-2
Cc1ccc(-c2n[nH]c(=S)n2/N=C/c2sccc2C)cc1	1
CCn1cc(Cl)c(C(=O)Nc2ccc(OC)c(OC)c2)n1	0
O=C(Nc1sc2c(c1-c1nc3ccccc3s1)CCNC2)C(F)F	0
Cc1cccc(NC(=O)OC2CC3CC2[C@H]2CCCCN2C3)c1 (some centres not stated)	-1
SMILES	TTR transcr act
O=C1c2ccccc2C(=O)N1CC#CCN1CCN(C(c2ccccc2)c2ccccc2)CC1	11*
COc1cccc(Cn2cc(COC(=O)NCCc3c[nH]c4ccccc34)nn2)c1	0
C[C@@H]1COC(=O)[C@@H](Cc2ccc(F)cc2)C/C=C\C[C@@H](CC(=O)N[C@H](CO)Cc2ccccc2)C(=O)N1	8
CCOc1cc2c(cc1OCC)C(C(=O)O)C(c1cc(OC)c(OC)c(OC)c1)N(C)C2=O (configuration not stated)	11.6*
COC(=O)C[C@H]1C=C[C@H](NC(=O)Nc2ccccc2)[C@@H](CO)O1	1
CC(OC(=O)Cn1c(C(F)(F)F)nc2ccccc21)C(=O)N1CCCc2ccccc21 (configuration not stated)	4
COC(=O)c1cc(COC(=O)c2cccnc2SC)oc1C	40.8*
O=C(CN1CCN(Cc2ccc3c(c2)OCO3)CC1)Nc1ccc(F)cc1	1
CC1CCN(c2nnc(N3CCC(C)CC3)c3ccccc23)CC1	15.3*
O=C(NC12CC3CC(CC(C3)C1)C2)c1ccccc1O	9.9*
CC(=O)NCCNC(=O)C1Cc2c(-c3ccc(Cl)cc3)ccnc2O1 (configuration not stated)	10.3*
Cc1noc(C)c1COc1ccc(C(=O)Nc2ccccn2)cc1	0
CC(C)OC(=O)C1C(=O)CC(C)(O)C(C(=O)OC(C)C)C1c1cccnc1 (configuration not stated)	12*
Cc1nc(SCc2ccccc2)c([N+](=O)[O-])[nH]1	-2
COc1ccc(C2/C=C\CN(S(=O)(=O)c3ccc(C)cc3)CC(=O)N2Cc2ccc(F)cc2)cc1 (configuration not stated)	16*
COc1ccc(CNC(=O)CN(Cc2ccco2)C(=O)CNS(=O)(=O)c2ccccc2)cc1	1
O=C(NCCc1c[nH]c2ccccc12)OCc1cn(-c2ccc(Cl)cc2)nn1	-1
C=CCN(C)C(C#Cc1ccccc1)Cc1ccccc1 (configuration not stated)	0
O=C1OCC/C1=C\NCCCCCCCCN/C=C1\CCOC1=O	0
C=C(C)Cn1c(Sc2nnc(C)s2)nc2c1c(=O)[nH]c(=O)n2C	12*
